Bioassay records deposited in PubChem BioAssay by National Center for Advancing Translational Sciences (NCATS).
In the library only some 10% were active in any assay of this set; here they are far more common.
3T3 cytotox – kills NIH 3T3 cells; Potency, µM (top dose mostly 96.7 µM), inactives show at the top dose activity change, negative = cytotoxicity, usual class: inhibitors; 4.3% of 94,000 active; NIH 3T3 viability, CellTiter-Glo ATP luminescence, 48-72 h; also: % is scaled to controls: 0 for no effect and ±100 for the full control effect; nearly all actives have a fitted effect of over 55% in size
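Cytotoxicity is measured as loss of cellular ATP: NIH 3T3 cells (400/well) are exposed to compound for 48 or 72 hr at 37 °C, then CellTiter-Glo luminescence is imaged after 10 min at room temperature.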
NPR1 antag – antagonists of human natriuretic peptide receptor Npr1 | P16066 | HEK293 hNpr1 GloSensor cGMP, ANP-stimulated luminescence | Potency, µM (highest dose often 46.3 µM), for the others: top-dose activity change, negative = inhibition, actives largely listed as inhibitors | 1.6% of 76,000 active | AID 1347048; calls by dose curve; also: % is scaled to controls: 0 for no effect and ±100 for the full control effect; nearly all actives have a fitted effect of over 60% in size
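Compound pre-incubated 30 min at room temperature on GloSensor-loaded HEK293 cells stably carrying hNpr1 and the pGS-40F cGMP biosensor. Stimulation uses hNppA at 0.1 nM final; luminescence is taken at baseline and 20 min post-agonist.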
FLuc inh-1 – inhibitors of firefly (Photinus pyralis) luciferase; P08659; purified P. pyralis luciferase, luminescence, biochemical; Potency, µM (titrated, usually from 115 µM), hits mostly inhibitors; 2.5% of 76,000 active; AID 1347043; also: % is scaled to controls: 0 for no effect and ±100 for the full control effect; nearly all actives have a fitted effect of over 65% in size
Target sequence (P08659 whole entry, looked up): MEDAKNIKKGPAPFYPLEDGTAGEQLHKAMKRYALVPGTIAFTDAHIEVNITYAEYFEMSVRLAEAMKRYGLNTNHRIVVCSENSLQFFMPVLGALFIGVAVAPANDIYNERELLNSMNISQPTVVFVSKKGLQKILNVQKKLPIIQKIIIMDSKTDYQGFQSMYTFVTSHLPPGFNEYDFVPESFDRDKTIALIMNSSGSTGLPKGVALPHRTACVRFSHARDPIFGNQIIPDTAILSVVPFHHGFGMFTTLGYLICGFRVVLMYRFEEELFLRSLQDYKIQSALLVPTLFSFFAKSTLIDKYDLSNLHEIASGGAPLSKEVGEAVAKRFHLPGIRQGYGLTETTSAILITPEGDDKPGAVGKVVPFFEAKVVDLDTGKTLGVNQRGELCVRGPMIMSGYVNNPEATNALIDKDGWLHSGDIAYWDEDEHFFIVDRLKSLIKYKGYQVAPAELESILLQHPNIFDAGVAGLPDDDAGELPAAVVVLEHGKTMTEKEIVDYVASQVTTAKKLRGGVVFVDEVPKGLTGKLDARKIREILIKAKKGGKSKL
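FLuc 10nM, D-luciferin 10uM, ATP 10uM, Mg acetate 10mM, Tris acetate pH 7.5, Tween/BSA; cpd qHTS; enzyme added last; CCD luminescence.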
GPT2 inh – blocks human glutamate pyruvate transaminase 2; Recombinant GPT2, coupled pyruvate oxidase/HRP Amplex Red fluorescence; 0.25% of 100,000 active; Potency, µM (doses to about 57.7 µM), without a hit: at the highest dose activity change, negative = inhibition, actives largely listed as inhibitors; Q8TD30; also: % is scaled to controls: 0 for no effect and ±100 for the full control effect; nearly all actives have a fitted effect of over 60% in size
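Fluorescence read-out: pyruvate from GPT2 turnover coupled to pyruvate oxidase, HRP and Amplex Red (0.2mM ThPP, 0.2U/mL PO and HRP, 50uM Amplex final). Substrates 250uM a-KG, 2mM L-alanine; enzyme 10ng/uL; 30 min RT.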
HEK cytotox – cytotoxic compounds in HEK 293 cells; HEK 293 viability, ATP luminescence (CellTiter-Glo), 48-72 h; Potency, µM (series often up to 115 µM), inactives show at the highest dose activity change, negative = cytotoxicity, most hits filed as inhibitors; 6.6% of 94,000 active; AID 1345083; also: % is scaled to controls: 0 for no effect and ±100 for the full control effect; nearly all actives have a fitted effect of over 60% in size
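Read-out: CellTiter-Glo ATP luminescence. Cells: HEK 293, 250 cells/well. Exposure: 48 or 72 hr, 37 degree Celsius.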
FLuc SDR -ATP – binders stabilizing firefly luciferase, without ATP | shares compounds with FLuc inh-1 | Purified FLuc-C-HiBiT, Nano-Glo HiBiT luminescence, no ATP | Potency, µM (titrated, usually from 32.7 µM), for the others: at the top dose activation (signal gain), hits mostly activators | 7.8% of 1,300 active | AID 1963318; also: nearly all actives have a fitted effect of over 55% in size
FLuc SDR ATP – firefly luciferase binding stabilization, ATP added. purified FLuc-C-HiBiT + ATP, HiBiT complementation luminescence. Potency, µM (top dose mostly 32.7 µM), without a hit: at the highest dose activation (gain of signal), usual class: activators. 8.7% of 1,300 active. shares compounds with FLuc inh-1;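 also: signal reports ligand binding via conformational change of the enzyme rather than luciferase catalysis; % of control where 0% means no effect; nearly all actives have a fitted effect of over 55% in size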
FLuc inh-2 – firefly luciferase enzyme inhibition; shares compounds with FLuc inh-1; purified FLuc-C-HiBiT enzyme, luciferin luminescence; Potency, µM (series often up to 32.7 µM), for inactives: at the highest dose activity change, negative = inhibition, most hits filed as inhibitors; 42% of 1,300 active; also: % is scaled to controls: 0 for no effect and ±100 for the full control effect; nearly all actives have a fitted effect of over 70% in size
An asterisk follows results filed as active; [ ] = dose if it differs, or a comment. Unless noted, calls follow the shape of the dose curve; as a rule, active = well fitted curve in the direction sought with a large enough effect; inconclusive = small, poorly fitted or top-dose-only effect, or another doubt; inactive = no such curve, though single readings can be large; an effect the other way counts as inactive or inconclusive. Potency is read from the fitted curve at half-maximal effect.

`NS(=O)(=O)c1cccc(N=Cc2c(O)[nH]c3ccccc23)c1` gave FLuc SDR -ATP 15%, FLuc SDR ATP 8% and FLuc inh-2 -12%.
COc1ccc(-c2noc([C@@H]3C[C@@H](O)CN3Cc3cccs3)n2)cc1 was read as 3T3 cytotox -36%[174 µM], NPR1 antag -14%[70.6 µM], FLuc inh-1 14µM*, GPT2 inh 0%[88.5 µM], HEK cytotox -22%[172 µM], FLuc SDR -ATP 10%[49.3 µM], FLuc SDR ATP 9%[49.3 µM] and FLuc inh-2 inconclusive.
CCCc1ccc(-c2nc(C3CCOC3)no2)cc1 (stereo unspecified) was read as 3T3 cytotox -21%, NPR1 antag inconclusive, FLuc inh-1 1.1µM*, GPT2 inh 0%, HEK cytotox inconclusive, FLuc SDR -ATP 15%, FLuc SDR ATP inconclusive and FLuc inh-2 7µM*.
Screening COc1cc(=O)n2c(c1C(=O)Nc1ccc(C)cc1)CCCC2 returned 3T3 cytotox inconclusive, NPR1 antag -5%, FLuc inh-1 inactive, GPT2 inh -1% and HEK cytotox -15%.
Screening Cc1nc(C)c(C(=O)N2CCC(Oc3ccc(-c4noc(-c5ccccc5)n4)cc3)C2)s1 (stereo unspecified) returned 3T3 cytotox inconclusive, NPR1 antag 6.3µM*, FLuc inh-1 5.6µM*, GPT2 inh inactive, HEK cytotox inconclusive, FLuc SDR -ATP 15%, FLuc SDR ATP 10% and FLuc inh-2 inconclusive.
Screening COCCN1CCC2(C1)CN(C)c1ccc(C(=O)Nc3ccccc3)cc12 (stereo unspecified) returned 3T3 cytotox inconclusive, NPR1 antag 6.3µM*, FLuc inh-1 0.63µM*, GPT2 inh 4%[88.5 µM], HEK cytotox 79µM*, FLuc SDR -ATP 4µM*, FLuc SDR ATP inconclusive and FLuc inh-2 1.1µM*.
For Cc1ncsc1C(=O)N1CCNc2cnc(Nc3cccc(C(F)(F)F)c3)nc2C1 the results were 3T3 cytotox inconclusive, NPR1 antag inconclusive, FLuc inh-1 inactive, GPT2 inh -13% and HEK cytotox inconclusive.
`O=C(Nc1cccc(F)c1)Nc1ccc2n(c1=O)C[C@H]1C[C@@H]2CN(C(=O)c2ccc(F)cc2)C1` gave 3T3 cytotox inconclusive, NPR1 antag -22%, FLuc inh-1 10µM*, GPT2 inh 1%, HEK cytotox 40µM*, FLuc SDR -ATP 14%, FLuc SDR ATP 10% and FLuc inh-2 inconclusive.
Screening CCOc1ccc(/C=C/c2nc3ccccc3n2S(=O)(=O)c2cccc(Cl)c2)cc1 returned FLuc SDR -ATP 3.1µM*, FLuc SDR ATP inconclusive and FLuc inh-2 0.39µM*.
`COc1ccc(Nc2nc(-c3ccccc3F)no2)cc1OC` gave 3T3 cytotox inconclusive, NPR1 antag inconclusive, FLuc inh-1 2.2µM*, GPT2 inh inactive, HEK cytotox inconclusive, FLuc SDR -ATP 30%, FLuc SDR ATP inconclusive and FLuc inh-2 3.5µM*.
Screening Cc1ccc(NC(=O)Nc2ccc(C)n(CC(=O)NC3CCCC3)c2=O)cc1 returned 3T3 cytotox inconclusive, NPR1 antag inconclusive, FLuc inh-1 0.4µM*, GPT2 inh -9%, HEK cytotox inconclusive, FLuc SDR -ATP 1.6µM*, FLuc SDR ATP inconclusive and FLuc inh-2 0.7µM*.
For COc1ccc2nc(-c3ccc(N4CCN(C(=O)OC(C)(C)C)CC4)cc3)sc2c1 the results were FLuc SDR -ATP 16%, FLuc SDR ATP 9% and FLuc inh-2 inconclusive.
`CC(=O)Nc1cccc(-c2cccc(CCOc3cnc4c(ccn4CC(=O)O)c3)c2)c1` gave FLuc SDR -ATP inconclusive, FLuc SDR ATP inconclusive and FLuc inh-2 16µM*.
For Cc1cccc(-n2ncc3c(N4CCCC(C)C4)ncnc32)c1 (stereo unspecified) the results were FLuc SDR -ATP 3.9µM*, FLuc SDR ATP inconclusive and FLuc inh-2 0.7µM*.
OC1CN(Cc2ccc(-c3cnc4c(OCc5ccccc5)nccn34)cc2)C1 was read as 3T3 cytotox 89µM*, NPR1 antag -27%[70.6 µM], FLuc inh-1 5µM*, GPT2 inh -1%[88.5 µM], HEK cytotox inconclusive, FLuc SDR -ATP 26%[49.3 µM], FLuc SDR ATP inconclusive and FLuc inh-2 inconclusive.
CC1CCCN(c2ncnc3c2cnn3-c2ccc(F)cc2)C1 (stereo unspecified) was read as FLuc SDR -ATP 2.2µM*, FLuc SDR ATP inconclusive and FLuc inh-2 0.7µM*.
Cn1cccc1CN1C[C@@H](CO)[C@H](NC(=O)c2ccccc2)C1 was read as 3T3 cytotox -11%, NPR1 antag -15%, FLuc inh-1 inactive, GPT2 inh inactive and HEK cytotox -16%.
`CCOC(=O)c1ccc(NC(=O)N2CCc3c(nc4cc[nH]n4c3=O)C2)cc1` gave 3T3 cytotox inactive, NPR1 antag 1%, FLuc inh-1 inactive, GPT2 inh inactive and HEK cytotox 9%.
Cc1ccccc1-c1noc(-c2ccc(N3CCCC3)c([N+](=O)[O-])c2)n1 was read as FLuc SDR -ATP 22%, FLuc SDR ATP inconclusive and FLuc inh-2 inconclusive.
`O=C(O)c1cccc(-c2noc(-c3cc([N+](=O)[O-])cc([N+](=O)[O-])c3)n2)c1` gave FLuc SDR -ATP 6%, FLuc SDR ATP inconclusive and FLuc inh-2 3.1µM*.
Screening CCCN(C)c1nccnc1OC1CCN(C(=O)c2c(F)cccc2F)C1 (stereo unspecified) returned 3T3 cytotox inconclusive, NPR1 antag -4%, FLuc inh-1 inconclusive, GPT2 inh inactive and HEK cytotox inconclusive.
